From PubChem BioAssay
The list is not random: actives were taken first. Their share in the collection is about 6.9%.
IL1B secr inh: inflammasome signaling inhibition, IL-1 beta readout; actives 4.7% (n = 360,000); THP-1 LPS/ATP IL-1B secretion, AlphaLISA, 16 h; stronger effect = lower value; activity change, % at 57.5 µM; in the data active = activity change below about -50%; inconclusive = mostly about -30% to -49%; note: % is set by controls: 0 for no effect and ±100 for the full control effect
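THP-1 cells pretreated 1 hr with compounds (up to 57.5 uM final), then stimulated with LPS (250 ng/mL final) plus ATP (1.25 mM final); secreted IL-1B measured by AlphaLISA after 16 hr, decreased signal indicating inhibition.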
MCF10A rerep: induces DNA re-replication in MCF 10a normal breast cells; MCF 10A DNA re-replication, Hoechst nuclear intensity, 48 h; Potency, µM (doses to about 46.1 µM), inactives show at the top dose activity, positive = re-replication, most hits filed as activators; actives 2.9% (n = 350,000); AID 624296; note: potency is the fitted concentration of half-maximal effect; % of control where 0% means no effect; nearly all actives have a fitted effect of over 50% in size
SW480 rereplic: inducers of DNA re-replication in SW480 colon cancer cells; Potency, µM (top dose mostly 46.1 µM), without a hit: at the top dose re-replication activation, usual class: activators; actives 1.8% (n = 340,000); SW480 DNA re-replication, Hoechst DNA content imaging, 48 h; note: potency is the fitted concentration of half-maximal effect; % of control where 0% means no effect; nearly all actives have a fitted effect of over 55% in size
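DNA re-replication was detected as more nuclei of elevated Hoechst intensity after 48 hr exposure to compound (23 nL pinned per well of 250 cells).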
Giardia killer: kills Giardia lamblia | Giardia lamblia trophozoite viability | activity change, % at 7.66 µM, hits read low | actives 0.15% (n = 340,000) | AID 540267; in the data active = activity change below about -80%; inconclusive = between about -30% and that limit;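 note: parasites exposed to compound for two days anaerobically before the ATP read; % is set by controls: 0 for no effect and ±100 for the full control effect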
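ATP-content bioluminescence gauges trophozoite survival. Cells (100/well) receive compound and incubate anaerobically for 48 hrs at 37 deg C; detection reagent follows for 15-30 min at room temperature.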
Vif-APOBEC3F blk: inhibitors of Vif-A3F interaction. AID 602313. Potency, µM (highest dose often 46.1 µM), without a hit: at the top dose activity, negative = active. actives 0.2% (n = 390,000). HeLa A3F-eYFP + Vif (tagged APOBEC3F with the HIV-1 protein that degrades it), YFP fluorescence increase; note: potency is the fitted concentration of half-maximal effect; % of control where 0% means no effect; nearly all actives have a fitted effect of over 65% in size
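HeLa cells stably expressing Vif plus C-terminally eYFP-tagged A3F were seeded, incubated overnight at 37 deg C, dosed with compound, incubated overnight again at 37 deg C. Yellow fluorescence (Ex 488/Em 500-530) reported blocked Vif-mediated A3F-eYFP degradation.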
Vif-A3G inh: Vif-A3G binding inhibition | Q9HC16 | HeLa A3G-eYFP + Vif (tagged APOBEC3G with the HIV-1 protein that degrades it), YFP fluorescence, overnight | Potency, µM (highest dose often 46.1 µM), inactives show at the top dose activity, negative = active, actives largely listed as inhibitors | actives 0.076% (n = 410,000) | AID 602310; note: potency is the fitted concentration of half-maximal effect; % is set by controls: 0 for no effect and ±100 for the full control effect; nearly all actives have a fitted effect of over 60% in size
Target sequence (Q9HC16 whole entry, looked up): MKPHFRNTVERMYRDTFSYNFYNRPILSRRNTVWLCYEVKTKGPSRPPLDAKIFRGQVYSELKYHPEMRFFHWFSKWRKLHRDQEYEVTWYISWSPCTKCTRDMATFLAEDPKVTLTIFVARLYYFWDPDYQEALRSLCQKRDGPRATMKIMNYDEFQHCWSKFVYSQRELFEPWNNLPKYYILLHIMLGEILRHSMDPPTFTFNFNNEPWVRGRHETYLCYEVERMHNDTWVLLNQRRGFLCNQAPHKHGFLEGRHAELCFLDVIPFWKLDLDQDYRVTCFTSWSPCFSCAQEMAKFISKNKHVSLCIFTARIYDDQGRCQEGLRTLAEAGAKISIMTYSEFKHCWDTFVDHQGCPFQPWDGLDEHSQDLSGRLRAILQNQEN
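HeLa cells stably expressing Vif and C-terminally eYFP-tagged A3G, seeded overnight at 37 deg C, then exposed to compound by pintool overnight at 37 deg C. Rise in yellow fluorescence (Ex 488/Em 500-530, Acumen) marks blocked Vif-driven A3G degradation.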
* marks the source's active call; other numbers are inactive results; i = inactive; ? = inconclusive; / = no result shown; [ ] = dose if it differs, or a comment. Unless noted, calls come from the whole dose curve; as a rule, active = well fitted curve in the direction sought with a large enough effect; inconclusive = small, poorly fitted or top-dose-only effect, or another doubt; inactive = no such curve, though single readings can be large; an effect the other way counts as inactive or inconclusive.

SMILES | IL1B secr inh | MCF10A rerep | SW480 rereplic | Giardia killer | Vif-APOBEC3F blk | Vif-A3G inh
CCN(CC)CCNC(=O)c1cc2c(=O)n(CC)c3ccccc3c2s1 | -56* | 6% | 10% | 0 | 9% | 1%
Clc1ccc(-c2nc3cnccn3c2Nc2ccc3c(c2)OCO3)cc1 | 64 | ? | 13% | -23 | -2% | -22%
COC(=O)c1cn(C(=O)c2ccc(C)cc2)c2ccccc12 | -1 | 4% | 7.3µM* | -1 | -6% | -23%
CCOC(=O)c1c(C=O)c(C)n(Cc2ccccc2)c1C | -7 | 4% | -5% | -1 | -9% | 2%
O=S(=O)(CC(CN1CCCC1)N1CCCC1)c1ccc2ccccc2c1 (configuration not stated) | -107* | 12µM* | 10µM* | -4 | -16% | -18%
COc1ccc(OC)c(-c2cc(C3CCN(C(=O)OC(C)(C)C)CC3)[nH]n2)c1 | -57* | ? | 8% | 3 | 7% | 0%
CCOc1ccc(Nc2nc(N)c3ccccc3n2)cc1 | -91* | ? | 18% | ? | 10% | -6%
CCCCOc1ccc(CSC2=NCCN2)cc1[N+](=O)[O-] | -99* | 21µM* | ? | ? | 2% | ?
CCCCn1nnnc1SCC(=O)c1cc(Cl)ccc1OC | -57* | 10% | -4% | 0 | 2% | -1%
COc1ccc(-n2cc(-c3ccccc3)c3c(NC4CCCC4)ncnc32)cc1 | / | / | / | / | -2% | -1%
CCc1cccc(NC(=O)Cn2c(-c3ccc(F)cc3)cc(C(C)=O)c2C)c1 | / | / | / | / | 9% | -7%
Cc1cccc(N2CCN(C(=O)c3ccc4c(c3)c(C)c(C)n4C)CC2)c1C | / | / | / | / | -6% | 1%
Cc1cc(Cl)c(OCCOCCN2CCN(C)CC2)c(Br)c1 | -13 | 20% | 2% | -17 | 19% | -3%
Cc1ccc(-c2csc3ncnc(NCCN4CCOCC4)c23)cc1 | -65* | ? | 17% | -4 | -4% | 1%
CCc1ccc(S(=O)(=O)N2c3ccc(C)cc3C3CN(C)CCC32)cc1 (configuration not stated) | -51* | ? | 3% | -29 | 0% | 1%
COc1cc(/C=C(/C#N)c2ccc(C)cc2)ccc1Oc1ccc([N+](=O)[O-])cn1 | -69* | ? | 1% | -1 | -3% | -1%
CCOc1ccc(S(=O)(=O)N2CCOCC2)cc1NC(=O)C1CSC2(C)CCC(=O)N12 (configuration not stated) | 8 | 3% | -3% | -25 | 2% | 0%
Cc1nc([N+](=O)[O-])c(Br)n1Cc1ccccc1 | -10 | ? | 28% | -5 | 0% | -14%
Cc1ccc(S(=O)(=O)N2CCOCC2)cc1NC(=O)CSc1ccc(Cl)cc1 | -9 | 4% | -4% | 34 | -25% | -6%
Clc1ccc(C(Cn2ccnc2)OCc2c(Cl)cccc2Cl)c(Cl)c1 (configuration not stated) | 0 | 4.6µM* | ? | ? | 6% | -9%
CCn1ccc2cc(S(=O)(=O)N3CCCN(C(=O)Nc4ccc(C)cc4Cl)CC3)ccc21 | / | / | / | / | 7% | 4%
CCc1ccccc1NC(=O)CSc1nc2c(oc3ccccc32)c(=O)n1C | / | / | / | / | -1% | 4%
N#Cc1c(-c2ccccc2F)cc(C2CC2)nc1SCC(=O)c1cccs1 | i | ? | 10µM* | 1 | ? | ?
Cc1csc2c(N3CCN(C(=O)NC(C)(C)C)CC3)ncnc12 | 22 | ? | -59% | -5 | 15% | 0%
O=C(O)c1ccccc1C(=O)c1ccc2c(c1)N(Cc1ccc(Cl)c(Cl)c1)C(=O)CO2 | -53* | ? | -2% | -20 | -4% | 1%
SMILES | IL1B secr inh | MCF10A rerep | SW480 rereplic | Giardia killer | Vif-APOBEC3F blk | Vif-A3G inh
CCCCOc1ccc(S(=O)(=O)Nc2ccc(-c3ccc(N4CCCCC4)nn3)cc2)cc1 | / | / | / | / | 1% | 1%
CCn1cc([N+](=O)[O-])c(C(=O)Nc2cc(C)on2)n1 | 12 | -4% | -2% | -1 | -5% | -1%
COc1ccc(-c2nc3ccc(C)cn3c2NCc2ccc3c(c2)OCO3)cc1 | -3 | 2% | 17% | 7 | -15% | 6%
COc1ccccc1NC1=C(Cl)C(=O)N(c2ccccc2)C1=O | 23 | -3% | 10µM* | 16 | 5% | -1%
COc1cccc(/C=N/n2c(=O)[nH]c3ccccc32)c1OC | -2 | 12% | 4.1µM* | 2 | 1% | -3%
CCn1cnc2sc(C(=O)N(Cc3ccc(N(C)C)cc3)Cc3ccco3)c(C)c2c1=O | -76* | ? | 7% | -26 | 4% | -6%
CC(C)(C)c1ccc(OCCON2C(=O)CCC2=O)c(Cl)c1 | 5 | 4% | 0% | -8 | -2% | -2%
Cc1cccc(-c2nc3scc(CCNS(=O)(=O)c4ccc(Oc5ccccc5)cc4)n3n2)c1 | / | / | / | / | -8% | 2%
CCN(C(=O)CSc1nc(-c2ccc(C(C)C)cc2)no1)c1ccccc1 | / | / | / | / | 2% | 2%
COC(=O)c1c(C)[nH]c(C(=O)/C=C/c2ccccc2)c1C | -19 | -46% | -128% | -26 | -8% | 1%
c1ccc(OCCN2CCN(C(c3ccccc3)c3ccccc3)CC2)cc1 | -22 | ? | 0.65µM* | 1 | -13% | -1%
CCOc1ccc(-c2noc([C@@H]3O[C@H](CO)[C@@H](O)[C@H]3O)n2)cc1 | -58* | / | / | / | / | -3%
CCN(C(=O)CSc1nc2ccccc2n1CC(=O)Nc1cccc(C#N)c1)c1ccccc1 | / | / | / | / | 2% | -3%
COc1ccc(C(=O)OC(COc2ccccc2)Cn2ccnc2)cc1 (configuration not stated) | -90* | -8% | 3% | 37 | 0% | -1%
CC(C)c1ccc(S(=O)(=O)N2CCN(Cc3cccc(F)c3)CC2)cc1 | / | / | / | / | 2% | -5%
Cc1ccc(OCCCCN2CCCCC2)cc1 | -7 | 1% | -7% | 15 | 11% | 1%
